Screens (PubChem BioAssay)
Hits are enriched below; roughly 12% of the tested compounds scored in any of these assays.
USP17 block = inhibitors of human USP17 deubiquitinase. inhibition, % at 50 µM. purified USP17, Ub-rhodamine cleavage fluorescence, 3 h. hit rate 6.5% among 47,000. Ubiquitin carboxyl-terminal hydrolase 17-like protein 5 (Homo sapiens), A8MUK1. AID 1645855, 2021
USP8 inh = inhibitors of human USP8 deubiquitinase | hit rate 4.2% among 47,000 | purified USP8, Ub-rhodamine cleavage fluorescence, 30 min | inhibition, % at 20 µM | Ubiquitin carboxyl-terminal hydrolase 8 (Homo sapiens), P40818
USP30 inh = inhibitors of human USP30 deubiquitinase. AID 1645860, 2021. hit rate 5.3% among 47,000. inhibition, % at 25 µM. purified USP30, Ub-rhodamine cleavage fluorescence
Target sequence (Q70CQ3 whole entry, looked up): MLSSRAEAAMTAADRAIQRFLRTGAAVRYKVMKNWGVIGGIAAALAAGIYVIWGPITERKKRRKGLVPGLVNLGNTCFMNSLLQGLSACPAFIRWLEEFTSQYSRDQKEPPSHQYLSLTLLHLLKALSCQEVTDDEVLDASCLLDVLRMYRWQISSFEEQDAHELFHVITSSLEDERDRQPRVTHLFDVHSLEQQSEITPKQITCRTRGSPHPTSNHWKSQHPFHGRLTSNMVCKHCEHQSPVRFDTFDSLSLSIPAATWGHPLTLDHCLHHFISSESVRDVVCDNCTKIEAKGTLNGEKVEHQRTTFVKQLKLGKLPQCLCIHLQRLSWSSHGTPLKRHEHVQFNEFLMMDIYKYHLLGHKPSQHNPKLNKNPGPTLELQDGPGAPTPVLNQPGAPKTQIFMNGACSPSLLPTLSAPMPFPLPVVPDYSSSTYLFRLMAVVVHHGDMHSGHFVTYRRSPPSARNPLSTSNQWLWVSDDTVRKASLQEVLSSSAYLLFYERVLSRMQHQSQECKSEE
Of the large screens only hits and unclear results are named; the others gave an inactive call. Rule as the data show it: active = inhibition above about 30%; inactive = the rest.

Cc1nn(-c2ccc(Cl)cc2)c2[nH]c(=O)c(CNCc3ccc4c(c3)OCO4)cc12	USP8 inh 81.2
CNc1nc2c(c(=O)n1C)CN(C(=O)c1ccc3ccccc3c1)CC2	none
CCCCc1nc2sc3c(NCc4ccccn4)ncnc3c2c2c1CCC2	none
O=c1[nH]c2c(cnn2Cc2ccccc2)c(O)c1-c1nc(-c2ccc(F)cc2)no1	none
CCCn1c(-c2ccc(CC)cc2)cn2c(-c3ccccc3)c(-c3ccccc3)nc12	USP17 block 33, USP8 inh 87
O=C1CC(c2noc(-c3ccccn3)n2)CN1c1cccc(F)c1 (stereo unspecified)	USP30 inh 32
CCc1noc(C)c1C(=O)N1CCC2(CC(N(C)c3ccncn3)C2)C1 (stereo unspecified)	none
CC1CCCN(C(=O)c2cc3c(=O)n4ccccc4nc3n2Cc2ccccc2)C1 (stereo unspecified)	none
Cc1ccccc1NC(=O)c1c(O)c2cnn(Cc3ccccc3)c2[nH]c1=O	USP17 block 35, USP8 inh 83
O=C(COc1ccccc1F)N1CCC(Cc2ccccc2)CC1	none
O=c1[nH]c(CN2CCN(S(=O)(=O)c3ccccc3)CC2)nc2cc(Cl)ccc12	none
COc1cccc(C(=O)NCC(=O)N2CCCc3ccccc32)c1OC	none
Cc1ccc2c(c1C)NC(=O)[C@]21N2CCC[C@H]2[C@@H](C(=O)c2cc3ccccc3o2)[C@]12C(=O)Nc1ccccc12	USP17 block 43.8
CC(C)N1CC2CN(C(=O)CCC(N)=O)CCN2Cc2ccccc21 (stereo unspecified)	none (no result: USP30 inh)
O=C(CNC1CCCc2ccccc21)Nc1cc(Cl)ccc1Oc1ccccc1 (stereo unspecified)	none
COC(=O)c1cc2c(ccn2C)n1CC(=O)N1CC(C)CC(C)C1 (stereo unspecified)	none
N=C1/C(=C/c2cn(Cc3ccccc3F)c3ccccc23)C(=O)N=C2SC(C(F)(F)F)=NN12	USP8 inh 47.6
NC(=O)CN1CCCC(c2nccnc2-c2ccccc2F)C1 (stereo unspecified)	none
CN1CCC(N2CCN(C(=O)C3CCCN(c4cnc5nccnc5c4)C3)CC2)CC1 (stereo unspecified)	none
CC(=O)c1cc2c(cc1N1Cc3ccccc3C1)OCO2	none
COc1cc(NC(=O)c2cccc(F)c2)c(OC)cc1NC(=O)CN1CCOCC1	none
O=C(c1nc(-c2ccccc2)nc2c1OCCO2)N1CCSCC1	none
Cc1ccc(NC(=O)CCC(=O)Nc2ccc3nc(N4CCCCC4)cc(C)c3c2)c(Br)c1	USP17 block 63, USP8 inh 33, USP30 inh 34
COc1ccc(C2C(C(=O)NCc3ccccc3)=C(C)Nc3ncnn32)cc1 (stereo unspecified)	none
Fc1cccc(Cn2cc(-c3noc(-c4cccnc4)n3)nn2)c1	USP17 block 63
CC(C)CN1C[C@@]23CN(C(=O)c4cccnc4)C[C@@H](C[C@@H]2S1(=O)=O)O3	none
CCOc1ccc(-c2nc(SCC(=O)Nc3cccc(C)c3)n3[nH]c(=O)cc3n2)cc1	USP17 block 39.9, USP8 inh 41.8
CCCCCCCc1cc(OC(=O)c2c(CCCCCCC)cc(O)cc2O[C@@H]2O[C@H](CO)[C@H](O)[C@H](O)[C@H]2O)cc(O)c1C(=O)O	USP17 block 102, USP8 inh 99, USP30 inh 108
Fc1ccc(NCCNCc2ccccc2)c(F)c1	none
Cc1nc(-c2ccc3c(c2)OCCCO3)cs1	none
O=C1CC(C(=O)Nc2ccccc2F)n2nc(-c3ccccc3)cc2N1 (stereo unspecified)	USP17 block 78.4, USP8 inh 38.8
C/C=C/C=C/C(O)=C1/C(=O)[C@@]2(C)C(=O)[C@@](C)(O)[C@@H]1[C@H]1[C@]2(C(=O)CC/C=C/C)C(=O)C(C)=C(O)[C@@]1(C)O	none
COc1ccc(-c2cc(C(=O)N3CCCC3)[nH]n2)cc1S(N)(=O)=O	none
NS(=O)(=O)c1ccc(CCNC(=O)Cc2cc(-c3ccc(F)cc3)on2)cc1	USP8 inh 48
CCOc1ccc(-n2ccnc(SCC(=O)Nc3ccccc3F)c2=O)cc1	USP8 inh 57, USP30 inh 32
O=C(Nc1ccc(Sc2ccc(F)cc2)cc1)c1cccc(C(F)(F)F)c1	USP30 inh 39.9
CC(=O)NCc1nc(-c2ccc3c(c2)nnn3C2CCCC2)no1	none
Cc1nc(-c2cccc(S(=O)(=O)Nc3ccc(-c4ccno4)cc3)c2)no1	none
COc1cccc(CCN2C[C@@]34CN(C(=O)c5cccnc5)C[C@@H](C[C@@H]3S2(=O)=O)O4)c1	none
COc1cccc(Cn2nc3n(C(C)C)c(=O)c4ccc(C(=O)NCC(C)C)cc4n3c2=O)c1	USP17 block 33
O=C(Cn1c(=O)n(Cc2ccccc2)c(=O)c2cc(Cl)ccc21)c1cccc(C(F)(F)F)c1	none
CCn1cc(-c2cc(C(=O)Nc3cnn(Cc4cccc(F)c4)c3)c3ccccc3n2)cn1	USP17 block 63
O=c1ccnc(Nc2cccc3ccccc23)[nH]1	USP8 inh 49
CC(=O)Nc1ccc(SCc2nnc(-c3ccccc3)o2)cc1	none
CCOC(=O)c1cnn(-c2nc3ccccc3n2C)c1N=CN(C)C	none
O=C(OCC(=O)N1CCCCCC1)c1c2c(nc3ccccc13)CCCC2	none
CC(C)(C)c1cc2nc3c(c(=O)n2[nH]1)CN(Cc1ccccn1)CC3	none
CC(=O)COc1ccc2c(c1C)OC(C)(C)CC2=O	none
O=C(NC1CC1)C1CCN(c2nc3ccc(-c4cccnc4)nc3s2)CC1	none
Cc1nc(Cn2cccc2C(=O)NC2CCCCCC2)no1	none
COc1ccc(NC(=O)c2cccc3[nH]cc(CN4CCSCC4)c23)cc1	USP8 inh 61
COc1ccc(C2c3[nH]c4ccccc4c3C[C@@H]3C(=O)N(Cc4ccco4)CC(=O)N23)cc1OC (stereo partly specified)	none
CC(NC(=O)c1c(O)c2cnn(Cc3ccccc3)c2[nH]c1=O)c1ccccc1 (stereo unspecified)	USP8 inh 86
